An excerpt weighted towards active compounds, which were near 2.3% of everything screened.
C diff growth: inhibitors of Clostridium difficile growth; growth activity, negative = inhibition, % at 16 µg/mL (by protocol); 0.25% of 86,000 active; Clostridium difficile clinical isolate growth, OD600, 24 h; stronger effect = lower value;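 active = mean growth activity at or below -80% and every replicate also at or below -80%; inconclusive = mean at or below -80% but some replicate above -80%; inactive = mean growth activity above -80%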;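 also: 0% = DMSO wells and -100% = levofloxacin 16 µg/mL wells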
Pf Dd2 inh: P. falciparum Dd2 growth inhibition | 2.3% of 94,000 active | AID 1159554 | SYBR Green, 72 h; stronger effect = lower value | activity change, % at 10 µM; in the data active = activity change below about -80%; inconclusive = no clear call, values can overlap the other calls
An asterisk follows results filed as active; ? = inconclusive; · = no result given.

SMILES	C diff growth	Pf Dd2 inh
CCC(=O)N1CC2(C1)CN(C(=O)Nc1ccccc1F)[C@@H](CO)c1[nH]c3cc(OC)ccc3c12	-2.7	-51.9
C[C@@H]1CCCCO[C@H](CN(C)S(=O)(=O)c2cccs2)[C@H](C)CN([C@@H](C)CO)C(=O)c2cc(NC(=O)Nc3cccc4ccccc34)ccc2O1	·	-54.3
COc1ccc2c3c([nH]c2c1)[C@@H](CO)N(Cc1cccc(Cl)c1)CC31CCN(C(C)=O)CC1	7.3	-88.4*
COc1ccc(C(=O)Nc2ccc3c(c2)C(=O)N(C)C[C@@H](OC)[C@@H](C)CN[C@@H](C)CO3)cc1	·	-7.2
C[C@@H]1CCCCO[C@@H](CN(C)C(=O)Nc2ccc3c(c2)OCO3)[C@@H](C)CN([C@@H](C)CO)C(=O)c2cc(NC(=O)Cc3ccccc3)ccc2O1	-0.2	-83.5*
COc1ccc2c3c([nH]c2c1)[C@@H](CO)N(Cc1cccc(Cl)c1)CC31CN(C(C)=O)C1	7.7	-88.6*
CO[C@@H]1CN(C)C(=O)c2cc(NC(=O)Nc3ccc(Cl)c(Cl)c3)ccc2OC[C@H](C)NC[C@@H]1C	-97.5*	-66.8
COc1ccc2c3c([nH]c2c1)[C@H](CO)N(Cc1ccncc1)CC31CN(Cc2ccc(-c3ccccn3)cc2)C1	5.3	-89.2*
CN1C(=O)c2cc(NC(=O)NC3CCCC3)ccc2OC[C@H]2O[C@@H](CC(=O)NC3CCC3)CC[C@H]21	-1.1	5.4
CCC(=O)N1CC2(C1)CN(Cc1cccc(Cl)c1)[C@@H](CO)c1c2c2ccc(OC)cc2n1C	11.6	-49.5
CC(C)NC(=O)N1[C@H](C#N)[C@H](c2ccccc2-c2ccc(F)cc2)[C@@H]1CO	-2.4	-89.8*
C[C@H](CO)N1C[C@H](C)[C@H](CN(C)Cc2cncnc2)Oc2cc(/C=C/c3ccccc3)ccc2S1(=O)=O	1.2	-45.2
C[C@H]1CN([C@@H](C)CO)C(=O)Cc2cc(NC(=O)CCCCCC(=O)Nc3ccccc3N)ccc2O[C@@H]1CN(C)S(=O)(=O)c1ccc(F)cc1	-6.8	-50.6
COc1ccc(NC(=O)Nc2ccc3c(c2)C(=O)N([C@H](C)CO)C[C@H](C)[C@@H](CN(C)CC2CC2)OCCCC[C@@H](C)O3)cc1	5.4	-59.4
C/C=C/c1ccc(C2[C@H]3CNC[C@@H]2N3Cc2ccc3c(c2)OCO3)cc1 (stereo partly drawn)	5.8	-28.1
C[C@H](CO)N1C[C@H](C)[C@H](CN(C)C(=O)Nc2cccc3ccccc23)Oc2ccc(NC(=O)Nc3cccc4ccccc34)cc2CC1=O	-6.9	-10.3
COc1ccc(S(=O)(=O)Nc2ccc3c(c2)C(=O)N([C@@H](C)CO)C[C@@H](C)[C@@H](CN(C)S(=O)(=O)c2ccc(OC)cc2)OCCCC[C@H](C)O3)cc1	-0.2	-85.0*
C[C@H](CO)N1C[C@H](C)[C@@H](CN(C)C(=O)CCN(C)C)OCc2ccccc2-c2c(n(C)c3ccccc23)C1=O	4.6	-85.0*
C[C@@H]1CCCCO[C@@H](CN(C)Cc2ccc3c(c2)OCO3)[C@H](C)CN([C@@H](C)CO)C(=O)c2cc(NC(=O)c3ccccc3)ccc2O1	10.5	-72.1
Cc1ccc(S(=O)(=O)Nc2cccc3c2O[C@@H](CN(C)C(=O)NC(C)C)[C@@H](C)CN([C@@H](C)CO)C3=O)cc1	1.4	33.2
COc1ccc(NC(=O)Nc2ccc3c(c2)C(=O)N([C@@H](C)CO)C[C@H](C)[C@@H](CN(C)S(=O)(=O)c2ccc(Cl)cc2)OCCCC[C@H](C)O3)cc1	-1.6	-75.5
CN(C)C(=O)c1cccc(-c2ccc3c(c2)[C@H]2[C@H](CCN2Cc2ccccc2F)[C@@H](CO)N3)c1	1.2	-68.5
CO[C@@H]1CN(C)C(=O)c2ccc(NC(=O)c3nc4ccccc4s3)cc2OC[C@@H](C)N(Cc2cccnc2)C[C@@H]1C	-2.0	-62.6
CCCNC(=O)N1[C@H](C#N)[C@H](c2ccc(-c3ccccc3F)cc2)[C@@H]1CO	17.9	-86.8*
O=C1CN(Cc2ccc(F)cc2)C[C@@H]2[C@@H](c3ccc(Br)cc3)[C@H](CO)N12	3.9	-87.2*
SMILES	C diff growth	Pf Dd2 inh
O=C(Nc1ccc(Cl)c(Cl)c1)N[C@@H]1CC[C@@H](CCn2cc(C3CCCCC3)nn2)O[C@H]1CO	-1.1	-15.7
C[C@H]1CN([C@@H](C)CO)C(=O)c2cc(NC(=O)Cc3ccccc3)ccc2O[C@H]1CN(C)Cc1ccc(C(=O)Nc2ccccc2N)cc1	2.1	-67.9
COc1ccc(S(=O)(=O)Nc2ccc3c(c2)C(=O)N([C@@H](C)CO)C[C@H](C)[C@@H](CN(C)Cc2ccc(C(=O)Nc4ccccc4N)cc2)O3)cc1	-4.9	-56.0
CNC[C@H]1Oc2ccc(NC(=O)NC(C)C)cc2C(=O)N([C@@H](C)CO)C[C@H]1C	1.3	12.4
C[C@H]1CN([C@@H](C)CO)C(=O)Cc2cc(NS(=O)(=O)c3ccc(Cl)cc3)ccc2O[C@@H]1CN(C)Cc1ccc(C(=O)Nc2ccccc2N)cc1	2.4	-85.2*
COc1ccc(NC(=O)Nc2ccc3c(c2)C(=O)N([C@H](C)CO)C[C@H](C)[C@H](CN(C)CC2CCCCC2)OCCCC[C@H](C)O3)cc1	-13.8	?
COCC#Cc1cnc2c(c1)C(=O)N([C@@H](C)CO)C[C@@H](C)[C@@H](CN(C)S(=O)(=O)c1cn(C)cn1)O2	-5.5	34.7
CO[C@H]1CN(C)C(=O)c2cc(NS(=O)(=O)CC(F)(F)F)ccc2OC[C@@H](C)N(Cc2cccnc2)C[C@H]1C	·	24.7
CCCC(=O)Nc1ccc2c(c1)OC[C@@H](C)N(Cc1ccc(F)cc1)C[C@@H](C)[C@H](OC)CN(C)C2=O	3.1	-86.5*
C[C@H](CO)N1C[C@H](C)[C@H](CN(C)Cc2ccc(C(=O)Nc3ccccc3N)cc2)Oc2ccc(NS(=O)(=O)c3ccc(Cl)cc3)cc2CC1=O	1.5	-83.2*
C[C@@H]1CN([C@@H](C)CO)C(=O)c2c(c3ccccc3n2C)-c2ccccc2CO[C@@H]1CN(C)C(=O)Nc1cccc(Cl)c1Cl	54.0	-92.4*
CCCc1cn(CC[C@@H]2CC[C@H](NS(=O)(=O)c3ccc(-c4ccccc4)cc3)[C@H](CO)O2)nn1	-5.0	-92.2*
C[C@H]1CN([C@@H](C)CO)C(=O)c2c(c3ccccc3n2C)-c2ccccc2CO[C@H]1CN(C)C(=O)Nc1ccccc1C(F)(F)F	-0.1	-84.4*
O=C(C[C@@H]1CC[C@H]2[C@@H](COC[C@@H](O)CN2S(=O)(=O)c2ccc(Oc3ccccc3)cc2)O1)Nc1ccccc1	26.8	-40.9
COc1ccc(S(=O)(=O)Nc2cccc3c2O[C@H](CN(C)C(=O)Nc2ccc(F)cc2)[C@H](C)CN([C@H](C)CO)C3=O)cc1	·	-23.5
C[C@@H]1CN([C@H](C)CO)C(=O)Cc2cc(NC(=O)Nc3ccc(C(F)(F)F)cc3)ccc2O[C@@H]1CN(C)C(=O)Nc1cccc2ccccc12	2.3	-68.9
C[C@@H]1CN([C@H](C)CO)C(=O)c2cc(NC(=O)Nc3ccccc3)ccc2O[C@@H](C)CCCCO[C@H]1CN(C)S(=O)(=O)c1ccccc1	·	-78.6
C/C=C/c1ccc2c(c1)O[C@@H](CN(C)C(=O)C1CCOCC1)[C@H](C)CN([C@@H](C)CO)S2(=O)=O	6.1	21.8
O=C1CN(S(=O)(=O)Cc2ccccc2)C[C@@H]2[C@H](c3ccc(C#CCC4CCCC4)cc3)[C@@H](CO)N12	-20.7	-18.8
